# ATXN viability: Viability Counterscreen for Primary qHTS for Inhibitors of ATXN expression | S2 cells (HEK-293 line with an ATXN2-luciferase reporter) viability, CellTiter-Fluor protease fluorescence, 24 h | Potency, µM (top dose mostly 56.7 µM), usual class: cytotoxic | hit rate 0.49% among 400,000 | AID 651635, 2014; also: nearly all actives have a fitted effect of over 40% in size
# TGFb SMAD3 inh: qHTS for Inhibitors of TGF-b; Potency, µM (highest dose often 46.1 µM), for the others: top-dose activity, negative = inhibition, hits mostly inhibitors; AID 588855, 2011; HepG2 CAGA-GFP TGF-b/SMAD3 reporter, GFP fluorescence, 18 h; TGF-beta stimulated, 500 pg/mL final; hit rate 1.2% among 410,000; also: % is scaled to controls: 0 for no effect and ±100 for the full control effect; nearly all actives have a fitted effect of over 65% in size
#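 Per well, imaged GFP fluorescence of HEPG2 CAGA-GFP cells gives the signal; cells get compound, then TGF-beta (500 pg/mL final), 18 h at 37 degrees C; %Activity versus -TGF-beta and +DMSO controls.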
# KB-3-1 tox: qHTS assay for MDR1-selective chemotherapeutics: Primary screen using the parental adenocarcinoma cell KB-3-1; AID 1347075, 2019; KB-3-1 viability, CellTiter-Glo ATP luminescence, 72 h; Potency, µM (highest dose often 46.1 µM), hits mostly cytotoxic; hit rate 1.4% among 400,000; also: % is scaled to controls: 0 for no effect and ±100 for the full control effect; nearly all actives have a fitted effect of over 60% in size
#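 Screening of KB-3-1 cells (DMEM, 10% FBS, phenol-red free) ran from lowest to highest compound concentration; after 72 h at 37 °C viability was read luminescently and curves fitted.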
# KB-V1 cytotox: qHTS assay for MDR1-selective chemotherapeutics: Primary screen using the drug-selected MDR subline cells KB-V1 | KB-V1 MDR cells viability, CellTiter-Glo, 72 h | Potency, µM (titrated, usually from 46.1 µM), usual class: cytotoxic | hit rate 3.4% among 400,000 | AID 1347076, 2019; also: % is scaled to controls: 0 for no effect and ±100 for the full control effect; nearly all actives have a fitted effect of over 60% in size
#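 In this primary screen, KB-V1 cells overexpressing P-gp are incubated with library compounds (lowest to highest concentration) for 72 h at 37 degrees C before a luminescent ATP viability read.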
# HepG2 tox: qHTS for Inhibitors of TGF-b: Cytotox Counterscreen; AID 588856, 2011; HepG2 CAGA-GFP viability, ATP luminescence, 18 h; hit rate 0.76% among 410,000; Potency, µM (titrated, usually from 46.1 µM), without a hit: at the highest dose activity change, negative = cytotoxicity, usual class: cytotoxic
#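 HepG2 CAGA-GFP cells (1000/well, DMEM with 1% FBS) received compound, then TGF-beta at 500 pg/mL final, and were incubated 18 hours at 37 degrees C. Viability was read by CellTiter-Glo luminescence. Media-only wells were set as complete cell-killing and DMSO as no toxicity.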
# ATXN2 expr inh: Primary qHTS for Inhibitors of ATXN expression; HEK-293 ATXN2-luciferase reporter, luminescence, 24 h; Potency, µM (highest dose often 57 µM), inactives show at the highest dose activity change, negative = inhibition, most hits filed as inhibitors; hit rate 0.72% among 360,000; AID 1745845, 2022; also: % is scaled to controls: 0 for no effect and ±100 for the full control effect; nearly all actives have a fitted effect of over 55% in size
#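 qHTS (up to 57 uM final) was run with 24 h compound exposure of reporter cells at 37 °C. Each well was multiplexed: SteadyGlo luminescence measured ATXN2-luciferase expression after a fluorogenic Gly-Phe-AFC viability readout (25 uM final).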
# An asterisk follows results filed as active; i = inactive; ? = inconclusive; nt = no result shown. Most compounds without a hit are left out; they make up all but 5.9% or so of the library. Calls follow the shape of the dose curve; as a rule, active = well fitted curve in the direction sought with a large enough effect; inconclusive = small, poorly fitted or top-dose-only effect, or another doubt; inactive = no such curve, though single readings can be large; an effect the other way counts as inactive or inconclusive. Potency is read from the fitted curve at half-maximal effect.
SMILES,ATXN viability,TGFb SMAD3 inh,KB-3-1 tox,KB-V1 cytotox,HepG2 tox,ATXN2 expr inh
O=C(CNC(=O)c1ccccc1)N/N=C/c1ccc([N+](=O)[O-])o1,?,?,i,i,-94%,nt
CCCN(CCC)C(=O)CSc1nc2ccccc2c(=O)n1C1CCCC1,i,?,i,7.3µM*,-7%,-7%
COc1cccc(C2=NOC(C(=O)NCc3ccc(F)cc3)C2)c1 (stereo not given),i,-47%,i,?,-16%,-9%
CN(C)c1ncc(S(=O)(=O)c2ccc(Cl)cc2)c(-c2ccc(Cl)cc2Cl)n1,i,?,?,18µM*,-27%,-11%
CCCCCn1c(NCc2ccc(OC)cc2)nc2ccccc21,?,13µM*,?,?,-48%,?
CC(C)(C)NC(=O)CN(C(=O)Cn1nnc(-c2ccc(Cl)cc2)n1)C1CCN(Cc2ccccc2)CC1,?,16µM*,i,i,18µM*,-16%
Cc1cccc(OCCOCCn2c(-c3ccc(Cl)cc3)nc3ccccc3c2=O)c1C,i,1%,i,i,-22%,12%
COC(=O)[C@@]12C[C@@H](CC(=O)NCc3ccc(OC)c(OC)c3)C(=O)N(Cc3cccc4ccccc34)C1=CCC(C)(C)C2,nt,nt,i,21µM*,nt,nt
C=C(C)CNC(=S)NNC(=O)c1ccc(Br)cc1,i,-26%,i,?,-15%,-4%
COc1ccccc1-c1nnc(C2CCN(C(=O)c3ccc(C)cc3)CC2)o1,?,?,i,i,-23%,11%
COC(=O)[C@@]12C[C@@H](CC(=O)NCc3ccc(C)o3)C(=O)N(CCc3ccc(OC)c(OC)c3)C1=CCC(C)(C)C2,nt,nt,?,18µM*,nt,nt
CCN(CC)CCCCNc1nc2cc(Cl)c(Cl)cc2nc1-c1ccc(-c2cccs2)s1,nt,nt,nt,nt,nt,22µM*
O=C(Nc1ccc(Cl)cc1C(=O)NCc1cccnc1)c1ccc(Cl)cc1Cl,i,-5%,21µM*,?,-13%,-9%
CC(C)CC1C(=O)N(Cc2cn(CCC3OCCCO3)nn2)CCS(=O)(=O)N1Cc1ccc(-c2ccccc2)cc1 (stereo not given),i,1%,i,i,-28%,-8%
C=CCn1c(SCC(=O)c2[nH]c(C)c(C(=O)OC)c2C)nc2scc(-c3ccc(OC)c(OC)c3)c2c1=O,?,3%,4.1µM*,6.5µM*,-31%,?
O=C(CNC(=O)C1CCCCC1)Nc1cc(Cl)ccc1Cl,i,-23%,i,21µM*,-41%,-2%
CCc1cc2c(cc3c(=O)n(CC(=O)NC(C)c4ccccc4)ncn32)s1 (stereo not given),nt,-18%,nt,nt,-6%,nt
CCOC(=O)C(=CN=C(N)Nc1nc2ccccc2o1)C(=O)OCC,i,-9%,i,i,-9%,4%
C=CCNc1ncnc2c1[nH]c1ccc(Cl)cc12,i,?,8.2µM*,?,2%,-18%
CN(C)S(=O)(=O)c1ccc(Cl)c(NC(=O)CSc2nc3c(cc2C#N)C(=O)CCC3)c1,i,0%,i,10µM*,0%,-1%
COCCNC(=O)c1sc2ncccc2c1-n1c(C)ccc1C,i,14%,i,i,5%,-2%
COc1ccc(-n2nnnc2SCC(=O)N2CCOCC2)cc1,i,-2%,i,i,0.56µM*,4%
CC(C)Oc1ccc(S(=O)(=O)N2CCOCC2)cc1NC(=O)c1cccc(S(=O)(=O)N2CCCC2)c1,i,5%,i,18µM*,-2%,-21%
Cc1noc(C)c1CSc1nnc(-c2cc(Cl)ccc2Cl)n1N,i,2%,i,i,-24%,?
COc1ccc(-c2csc(NC(=O)c3ccc(OCC(=O)N4CCOCC4)c(OC)c3)n2)cc1OC,?,0%,?,?,-21%,16µM*
SMILES,ATXN viability,TGFb SMAD3 inh,KB-3-1 tox,KB-V1 cytotox,HepG2 tox,ATXN2 expr inh
CCc1ccc(NC(=O)C(C)OC(=O)c2ccc(NS(=O)(=O)c3ccc(C)c([N+](=O)[O-])c3)cc2)cc1 (stereo not given),?,?,23µM*,?,-2%,-25%
O=C1c2ccccc2-c2onc3ccc(NCc4ccco4)c1c23,14µM*,-20%,i,10µM*,0%,?
Cc1ccccc1OCC(=O)N/N=C/c1cn(Cc2ccccc2)c2ccccc12,i,8.9µM*,?,i,-31%,-23%
CCc1ccc(NC(=O)CCCc2nc(-c3ccco3)no2)cc1,i,0%,i,i,-20%,6%
COc1cccc(N2CCN(C(=O)c3c4c(nc5ccccc35)C(=O)N(C3CCCCC3)C4)CC2)c1,nt,38%,i,i,4%,nt
COc1ccc(-c2nn(-c3ccccc3)cc2C(=O)NCC(c2cccs2)N2CCOCC2)cc1 (stereo not given),i,1%,i,?,-13%,1%
CCOC(=O)C(O)c1ccccc1 (stereo not given),i,nt,nt,nt,nt,7%
COc1ccc(CC(=O)Nc2nc(-c3ccc(OC)c(OC)c3)cs2)cc1OC,?,-14%,i,?,-20%,22µM*

# Assay outcomes from PubChem BioAssay.
